Drawing on PubChem BioAssay (Tox21), this text covers Potency for 20 compounds.

Assay [1] is described as follows: qHTS RealTime-Glo MT Cell Viability Assay in HEK293 cells - 0 hour (AID 1224880). Further: top concentration of the series differs between compounds; nearly all actives have a fitted effect of over 45% in size. Particulars: RealTime-Glo luminescence; series mostly up to 76.8 µM. Summed up:
(§1)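 Viable HEK293 cells reduce a cell-permeant prosubstrate; the product diffuses out and is consumed by NanoLuc in the medium to give light. Compounds went in after a 5 h incubation and plates were read over the treatment course.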
In general terms: In qHTS, concentration-response curves come from the screen itself.

Assay [2] is described as follows: A CellTox Green Cytotoxicity Assay to monitor cytotoxicity in HEK293 cells - 32 hour (AID 1224881). Further: nearly all actives have a fitted effect of over 40% in size. Further: potency means the concentration at half of the fitted maximal effect. The conditions noted are these: CellTox Green fluorescence; series mostly up to 76.8 µM. In a few lines: (§2)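 Fluorescence intensity, read at 0, 8, 16, 24, 32 and 40 h of compound treatment, reflected dye binding to DNA of dead HEK293 cells; compounds (23 nL, DMSO) were added 5 h after plating cells with reagent.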

Assay [3] can be described thus: A CellTox Green Cytotoxicity Assay to monitor cytotoxicity in HepG2 cells - 0 hour (AID 1224882). Further: nearly all actives have a fitted effect of over 35% in size. Particulars: CellTox Green fluorescence; series mostly up to 76.8 µM. Summed up: (§3)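 Using 1536-well format, dye-containing HepG2 suspension was seeded, allowed 5 h at 37 C/5% CO2, dosed by pintool with compounds, positive and negative controls, and imaged for fluorescence across 40 h.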

A short description of assay [4]: A CellTox Green Cytotoxicity Assay to monitor cytotoxicity in HEK293 cells - 8 hour (AID 1224884). Further: nearly all actives have a fitted effect of over 35% in size. The conditions noted are these: CellTox Green fluorescence; series mostly up to 76.8 µM. Summed up: as §2
The nature of assay [5]: qHTS RealTime-Glo MT Cell Viability Assay in HepG2 cells - 16 hour (AID 1224885). Further: nearly all actives have a fitted effect of over 50% in size. The conditions noted are these: RealTime-Glo luminescence; series mostly up to 76.8 µM. In a few lines: (§4)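 Cells + NanoLuc/prosubstrate dispensed (600 cells/well) → 5 h at 37 C/5% CO2 → compounds in DMSO transferred → 40 h incubation at 37 C, luminescence read at 0, 8, 16, 24, 32, 40 h.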
Assay [6] can be described thus: qHTS RealTime-Glo MT Cell Viability Assay in HEK293 cells - 24 hour (AID 1224886). Further: nearly all actives have a fitted effect of over 50% in size. Further: potency means the concentration at half of the fitted maximal effect. Particulars: RealTime-Glo luminescence; series mostly up to 76.8 µM. Summed up: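 Tox21 10K qHTS, HEK293, 600 cells/well, RealTime-Glo reagent co-dispensed with cells; 5 h preincubation, compound by pintool, 37 C, luminescence at 0–40 h.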
Assay [7] in a line: qHTS RealTime-Glo MT Cell Viability Assay in HEK293 cells - 8 hour (AID 1224887). Further: nearly all actives have a fitted effect of over 50% in size. Further: potency means the concentration at half of the fitted maximal effect. Particulars: RealTime-Glo luminescence; series mostly up to 76.8 µM. Summed up: as §1
Assay [8] can be described thus: A CellTox Green Cytotoxicity Assay to monitor cytotoxicity in HEK293 cells - 16 hour (AID 1224888). Further: nearly all actives have a fitted effect of over 35% in size. Particulars: CellTox Green fluorescence; series mostly up to 76.8 µM. In a few lines:
as §2

Assay [9] can be described thus: qHTS RealTime-Glo MT Cell Viability Assay in HepG2 cells - 0 hour (AID 1224889). Further: nearly all actives have a fitted effect of over 50% in size. Particulars: RealTime-Glo luminescence; series mostly up to 76.8 µM. In a few lines:
as §4

Assay [10] is described as follows: A CellTox Green Cytotoxicity Assay to monitor cytotoxicity in HepG2 cells - 32 hour (AID 1224883). Further: nearly all actives have a fitted effect of over 50% in size. Further: potency means the concentration at half of the fitted maximal effect. Particulars: CellTox Green fluorescence; series mostly up to 76.8 µM. Summed up: as §3

SMILES strings stand for the structures. Records with an inconclusive call do not appear. A structure can be active in one record and inactive in another. Activity calls are given as the source filed them. The call rests on the fitted dose curve; in most records, active means well fitted curve in the direction sought with a large enough effect in the repeat runs; inconclusive means weak or mixed curves; inactive means no such curve, though single readings can be large; an effect the other way counts as inactive or inconclusive.

Regarding `O=Cc1ccc(Cl)cc1Cl`, the Potency result in [1], in assay [2], in assay [3], in [4], in assay [5] and in assay [6] was “inactive” throughout. The Potency result in assay [7], in [8] and in assay [9] was “inactive” in each case.
`CCOP(=S)(OCC)Oc1nc(Cl)c(Cl)cc1Cl`: the Potency result in [1], in assay [3], in assay [10], in [5] and in assay [9] was “inactive” throughout. Moreover, the Potency in assay [2] is 39 µM (active) and inactive; in assay [6] it was 21.9 µM (active) and inactive; in assay [7] it was 19.5 µM (active) and inactive.
As for `ClCc1ccccc1`, the Potency entry in [1], in assay [2], in assay [3], in assay [5], in assay [6] and in assay [7] was “inactive” in each case. In addition, the Potency entry in assay [8] and in [9] was “inactive” in each case.
For `CO/N=C(/C(=O)OC)c1ccccc1COc1ccccc1C`, the Potency result in [1], in assay [2], in [3], in assay [10], in [5] and in [6] was “inactive” each time. Moreover, the Potency entry in [8] and in assay [9] was “inactive” in each case.
`COP(=O)(OC)O/C(=C/Cl)c1cc(Cl)c(Cl)cc1Cl`: the Potency entry in assay [1], in assay [2], in [3], in assay [4], in assay [5] and in [7] was “inactive” throughout. The Potency entry in [8] and in [9] was “inactive” throughout.
Regarding `CCOS(C)(=O)=O`, the Potency entry in assay [1], in assay [2], in assay [3], in assay [10], in [5] and in assay [6] was “inactive” in each case. The Potency entry in [7], in assay [8] and in [9] was “inactive” in each case.
For `Clc1cc(C(Cl)(Cl)Cl)cnc1Cl`, the Potency entry in assay [1], in assay [3], in [4], in [5], in assay [8] and in assay [9] was “inactive” in each case. For the same compound, in [10], the Potency was 34.7 µM (active).
For `C=CC(=O)OCCCCO`, the Potency result in assay [1], in assay [3], in [10], in [4], in assay [5] and in [6] was “inactive” in each case. Also, the Potency result in assay [7], in assay [8] and in assay [9] was “inactive” throughout.
In the case of `CC1CC(CC2CCC(N)C(C)C2)CCC1N` (centres undefined), the Potency entry in [1], in assay [3], in assay [10], in assay [5], in [7] and in [8] was “inactive” in each case. In assay [9], the Potency entry is “inactive”. For the same compound, the Potency in [6] is 44.4 µM (active).
With `C[C@H]1CNCCc2ccc(Cl)cc21`, the Potency entry in [1], in assay [3], in [10], in assay [4], in assay [5] and in assay [6] was “inactive” each time. Further, the Potency entry in assay [7], in [8] and in assay [9] was “inactive” in each case.
As for `O=S(=O)(Cl)c1ccccc1`, the Potency entry in assay [1], in [3], in assay [10], in [4], in assay [5] and in [6] was “inactive” throughout. Besides, the Potency result in assay [7], in assay [8] and in [9] was “inactive” each time.
For `CO/C=C(/C(=O)OC)c1ccccc1COc1cccc(C(F)(F)F)n1`, the Potency entry in [1], in assay [3], in assay [10], in [5], in assay [8] and in [9] was “inactive” throughout.
For the compound `COc1ccc(-c2ccccc2)cc1NNC(=O)OC(C)C`, the Potency entry in assay [1], in assay [3], in assay [10], in assay [4], in assay [8] and in [9] was “inactive” throughout. Moreover, the Potency in assay [6] is 51 µM (active).
Take `ClCc1cccc(Cl)c1`: the Potency entry in [1], in [3], in [10], in [4], in [5] and in assay [6] was “inactive” throughout. The Potency entry in assay [7], in assay [8] and in assay [9] was “inactive” each time.
For the compound `Brc1ccccc1`, the Potency entry in assay [1], in assay [3], in [10], in assay [4], in assay [5] and in assay [6] was “inactive” throughout. The Potency result in assay [7], in [8] and in assay [9] was “inactive” throughout.
For the compound `CCOP(=S)(OCC)SCSCC`, the Potency result in assay [1], in [3], in assay [10], in assay [4], in assay [5] and in assay [6] was “inactive” throughout. For the same compound, the Potency result in assay [7] and in assay [8] was “inactive” throughout.
On to `CC/C(=N\OC/C=C/Cl)C1=C(O)CC(C2CCOCC2)CC1=O` (centres undefined), for which the Potency entry in assay [1], in assay [3], in assay [10], in assay [5], in [6] and in assay [7] was “inactive” in each case. The Potency result in assay [8] and in assay [9] was “inactive” each time.
`CCCCCCCCCC(=O)O[C@H]1CC[C@H]2[C@@H]3CCC4=CC(=O)CC[C@@H]4[C@H]3CC[C@]12C`: the Potency entry in assay [1], in assay [3], in assay [10], in assay [5], in assay [6] and in assay [7] was “inactive” each time. In addition, the Potency entry in assay [8] and in assay [9] was “inactive” throughout.
`CCOC(=O)[C@]1(c2ccccc2)Oc2ccccc2[C@@H]1N`: the Potency result in assay [1], in assay [3], in [10], in assay [4], in assay [5] and in assay [7] was “inactive” in each case. Also, the Potency entry in assay [8] and in assay [9] was “inactive” each time.
As to `Cc1cc(=O)[nH]o1`, the Potency entry in [1], in assay [3], in [10], in assay [4], in assay [5] and in assay [6] was “inactive” each time. The Potency entry in assay [7], in assay [8] and in assay [9] was “inactive” in each case.
